Data on 15 compounds can be found in PubChem BioAssay (NCATS).

Experiment [1] deals with Zika virus NS2B-NS3 protease (linked construct). The experiment can be described thus: Confirmatory screen NINDS AMC qHTS for Zika virus inhibitors (AID 1347152). Further: potency means the concentration at half of the fitted maximal effect; nearly all actives have a fitted effect of over 70% in size. The method, boiled down: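 Linked NS2B-NS3 1 nM, Tris pH 8.0/0.01% Tween 20; cpd 15 min RT dark; + Nle-KRR-AMC 10 µM (Km 18.3 µM); read 0 and 15 min, 340/450 nm; %inh vs controls, 4-param Hill.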
Experiment [2] can be described thus: Confirmatory screen GU Rhodamine qHTS for Zika virus inhibitors qHTS (AID 1347157). Further: potency means the concentration at half of the fitted maximal effect; nearly all actives have a fitted effect of over 70% in size. The note with it: purified enzyme assay, Rhodamine110 substrate fluorescence, 15 min. A digest of the protocol: (§1)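 Percent inhibition derives from the 15-min fluorescence change (ex 480, em 540 nm), normalized to no-enzyme and no-inhibitor wells. Reactions contained 25 nM NS2B-NS3 complex and 1.5 microM substrate in 10 mM Tris-HCl pH 8.0.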

For experiment [3], the system named is Zika virus NS2B-NS3 protease (unlinked complex). The experiment can be described thus: Primary screen GU Rhodamine qHTS for Zika virus inhibitors: Unlinked NS2B-NS3 protease assay (AID 1347159). Further: nearly all actives have a fitted effect of over 60% in size. Further: potency means the concentration at half of the fitted maximal effect. On activity change, negative = inhibition: on the % scale 0 is the no-effect control and ±100 the full control effect. A digest of the protocol:
as §1
Background: qHTS replaces the single test concentration by a dilution series.

Experiment [4] relates to Zika virus NS2B-NS3 protease (linked construct). As to the kind of experiment: Primary screen NINDS Rhodamine qHTS for Zika virus inhibitors (AID 1347160). Further: nearly all actives have a fitted effect of over 55% in size. Further: potency means the concentration at half of the fitted maximal effect. On activity change, negative = inhibition: on the % scale 0 is the no-effect control and ±100 the full control effect. The method, boiled down:
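In 10 mM Tris-HCl pH 8.0 containing 0.01% Tween 20, linked NS2B-NS3 protease (25 nM final) is exposed to test compounds for 15 min. Cleavage of 1.5 microM Rhodamine110 substrate is tracked by fluorescence over 15 min.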

Experiment [5] can be described thus: Confirmatory screen NINDS Rhodamine qHTS for Zika virus inhibitors (AID 1347161). Further: potency means the concentration at half of the fitted maximal effect; nearly all actives have a fitted effect of over 60% in size. The note with it: purified enzyme assay, Rhodamine110 substrate fluorescence, 15 min. The method, boiled down: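 Rhodamine110-peptide cleavage (1.5 µM substrate) by 25 nM linked NS2B-NS3 enzyme at pH 8.0 (Tris, Tween 20), after 15 min RT preincubation with compounds; 15-min fluorescence change normalized to controls and Hill-fitted.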

The subject of experiment [6] is Zika virus NS2B-NS3 protease (linked construct). The experiment can be described thus: 384 well plate NINDS Rhodamine confirmatory qHTS for Zika virus inhibitors (AID 1347164).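 Further: fluorescence from protease cleavage of Ac-LKRR-rhodamine 110 substrate; nearly all actives have a fitted effect of over 65% in size.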 Further: potency means the concentration at half of the fitted maximal effect.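 On activity change, negative = inhibition: top concentration of the series differs between compounds; plate controls were no-inhibitor control for no effect and no-enzyme control for full effect.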 A digest of the protocol: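 Fluorescence read at ex 485 nm/em 538 nm, 25 min after adding 10 microM Ac-LKRR-Rd substrate at room temperature in the dark; signal normalized to no-enzyme and no-inhibitor controls. Enzyme final 5, 30 or 60 nM; compounds, ~15 min preincubation.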

Experiment [7] in a line: HepG2 cells viability qHTS for Zika virus inhibitors (AID 1347168). Further: on the % scale 0 is the no-effect control and ±100 the full control effect. The method, boiled down:
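Counter-screen for cytotoxicity of hits from NS2B-NS3 protease qHTS. Overnight-attached cells (2.5 x 10^5 cells/mL, DMEM/4% FBS) were dosed in titration, incubated 24 to 48 hours, then assayed by CellTiter Glo.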

The nature of experiment [8]: Tertiary RLuc qRT-PCR qHTS assay for Zika virus inhibitors (AID 1347169). Further: nearly all actives have a fitted effect of over 55% in size. Further: potency means the concentration at half of the fitted maximal effect. On activity change, negative = inhibition: top concentration of the series differs between compounds; on the % scale 0 is the no-effect control and ±100 the full control effect. A digest of the protocol: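 Luminescence read-out: live-cell Renilla luciferase substrate applied to infected Vero cells, signal measured after 1-1.5 hrs. Cells had received compound before ZIKV-RLuc (Cambodian strain, MOI 1-2) infection and were incubated 48-72 hrs at 37 degrees C.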
In experiment [9] the test system is Zika virus NS2B-NS3 protease (unlinked complex). The experiment can be described thus: Confirmatory screen GU AMC qHTS for Zika virus inhibitors (AID 1347153).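 Further: enzyme at 25 nM with substrate at 10 µM below its Km of 18.3 µM; potency means the concentration at half of the fitted maximal effect; nearly all actives have a fitted effect of over 70% in size.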 Conditions: Recombinant NS2B-NS3 protease, AMC substrate fluorescence. The method, boiled down: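 Compounds were preincubated 15 min at room temperature with 25 nM noncovalent NS2B-NS3 protease at pH 8.0; AMC substrate added at 10 microM and 15-min fluorescence gain (340/450 nm) converted to percent inhibition, fitted 4-parameter.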

Experiment [10] has as its system Zika virus NS2B-NS3 protease (linked). The experiment can be described thus: 384 well plate NINDS AMC confirmatory qHTS for Zika virus inhibitors (AID 1347163). Further: nearly all actives have a fitted effect of over 50% in size. Further: potency means the concentration at half of the fitted maximal effect.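 On activity change, negative = inhibition: linked protease at 5 30 or 60 nM final depending on run; fluorescence of AMC released from Ac-VKTGKR-AMC peptide cleaved by the protease; top concentration of the series differs between compounds; 0% = no-inhibitor control and -100% = no-enzyme control.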 The method, boiled down: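 Linked NS2B-NS3 protease (final 5 nM, 30 nM or 60 nM) was preincubated with compounds (final up to 1 mM) for ~15 minutes. Ac-VKTGKR-AMC substrate (final 30 microM) then reacted for 25 minutes at room temperature in the dark. Fluorescence (ex 355/em 460 nm) was normalized to no-enzyme and no-inhibitor controls.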

Experiment [11] has as its system Zika virus NS2B-NS3 protease. The experiment can be described thus: Primary screen GU AMC qHTS for Zika virus inhibitors (AID 1347154).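 Further: 0% = no-inhibitor control and -100% = no-enzyme control; nearly all actives have a fitted effect of over 70% in size.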 The method, boiled down:
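Unlinked Zika NS2B hydrophilic domain/NS3 protease domain noncovalent complex (25 nM final) in 10 mM Tris-HCl pH 8.0, 0.01% Tween 20, with AMC peptide substrate. Fluorescence (ex 340, em 450 nm) change over 15 min, room temperature; percent inhibition fitted to 4-parameter Hill equation.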

Experiment [12] addresses Furin (Homo sapiens) (UniProt P09958). As to the kind of experiment: Furin counterscreen qHTS for Zika virus inhibitors (AID 1347149). Further: nearly all actives have a fitted effect of over 70% in size. Further: potency means the concentration at half of the fitted maximal effect.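 On activity change, negative = inhibition: purified recombinant full-length human furin enzyme at 5 nM; fluorescence gain from furin cutting a BOC-RVRR-AMC peptide substrate over 15 min; top concentration of the series differs between compounds; plate controls were no-inhibitor control for no effect and no-enzyme control for full effect.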 A digest of the protocol:
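Fluorogenic cleavage of BOC-RVRR-AMC (2 microM final, Km ~15 µM) was monitored (ex 340, em 450 nm) at 37C after 15 min RT preincubation of 5 nM furin with compounds in HEPES pH 7.0 buffer with CaCl2 and Triton X-100. Percent inhibition was fitted to a 4-parameter Hill curve.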
In general terms: The purpose of a counterscreen is to sort out artefacts and off-target activity.

Experiment [13] is described as follows: ZIKV-mCherry secondary qHTS for Zika virus inhibitors (AID 1347158). Further: top concentration of the series differs between compounds. The method, boiled down: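 Vero, 5,000 cells/well, o/n 37 °C; cpd pin-transferred in DMSO; ZIKV-mCherry MOI 1, 48-72 h 37 °C; 32% PFA stock fix, Hoechst; imaged 10x DAPI/mCherry; mCherry+ threshold 450 RFU; % infection.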
Experiment [14] has as its system Zika virus NS2B-NS3 protease (unlinked). The experiment can be described thus: Optimization of GU AMC qHTS for Zika virus inhibitors: Unlinked NS2B-NS3 protease assay (AID 1347151). Further: potency means the concentration at half of the fitted maximal effect; nearly all actives have a fitted effect of over 80% in size. The note with it: recombinant ZIKV NS2B-NS3 protease, fluorogenic AMC substrate. A digest of the protocol:
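Fluorescence read-out (340 nm ex / 450 nm em) of AMC peptide cleavage, taken immediately and after 15 min at room temperature (~20% conversion). Enzyme was the unlinked NS2B–NS3 complex at 25 nM in Tris pH 8.0 buffer.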

Where “and” joins values, the source holds several entries; their conditions need not be identical. Equal entries are not always repeated. Inconclusive results are not listed. Unmarked numbers belong to inactive results. Calls of active or inactive are those of the source. The call rests on the fitted dose curve; in most records, active means well fitted curve in the direction sought with a large enough effect; inconclusive means small, poorly fitted or top-dose-only effect, or another doubt; inactive means no such curve, though single readings can be large; an effect the other way counts as inactive or inconclusive. Peptide text beside a SMILES is read from it.

Sequence of Furin (Homo sapiens) (P09958 whole entry, looked up): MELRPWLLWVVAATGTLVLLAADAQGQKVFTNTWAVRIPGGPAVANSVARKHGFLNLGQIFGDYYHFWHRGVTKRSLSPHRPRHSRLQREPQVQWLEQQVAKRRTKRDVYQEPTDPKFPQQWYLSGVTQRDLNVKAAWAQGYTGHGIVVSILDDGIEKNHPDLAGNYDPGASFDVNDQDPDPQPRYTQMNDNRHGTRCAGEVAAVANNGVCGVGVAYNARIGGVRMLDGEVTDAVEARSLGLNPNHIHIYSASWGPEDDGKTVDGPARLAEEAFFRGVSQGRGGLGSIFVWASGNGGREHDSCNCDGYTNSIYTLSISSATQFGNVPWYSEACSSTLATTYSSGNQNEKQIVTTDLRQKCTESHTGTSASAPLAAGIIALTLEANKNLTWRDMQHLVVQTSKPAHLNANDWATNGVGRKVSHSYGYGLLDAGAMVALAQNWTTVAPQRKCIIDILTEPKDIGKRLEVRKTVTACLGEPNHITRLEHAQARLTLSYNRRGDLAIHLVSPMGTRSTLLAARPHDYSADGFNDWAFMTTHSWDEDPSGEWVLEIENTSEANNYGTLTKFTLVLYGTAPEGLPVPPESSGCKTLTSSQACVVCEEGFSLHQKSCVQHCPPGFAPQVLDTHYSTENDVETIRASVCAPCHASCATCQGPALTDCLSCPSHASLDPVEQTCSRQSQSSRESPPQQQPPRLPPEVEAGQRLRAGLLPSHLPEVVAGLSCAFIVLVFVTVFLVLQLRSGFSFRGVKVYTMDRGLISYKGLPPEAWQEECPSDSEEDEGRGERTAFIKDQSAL

Take `CCOc1ccc(-c2ccc(Cn3c(CC(C)(C)C(=O)O)c(SC(C)(C)C)c4cc(OCc5ccc(C)cn5)ccc43)cc2)cn1`: the Potency in experiment [1] was 7.84 µM (active); in [2], 1.75 µM (active); in [3], 2.51 µM (active) and 2.82 µM (active); in experiment [4] it was 3.16 µM (active); in [5] it was 2.21 µM (active); in [8], 5.23 µM (active). Also, the Potency entry in experiment [6] is “inactive”. In addition, the compound was called inactive in [7].
On to `CC(=O)O[C@@H]1C[C@]2(C)[C@@]3(CCC4[C@@]5(C)CC[C@H](O[C@@H]6O[C@H](C(=O)O)[C@@H](O)[C@H](O[C@@H]7O[C@H](CO)[C@H](O)[C@H](O)[C@H]7O[C@@H]7O[C@@H](C)[C@H](O)[C@@H](O)[C@H]7O[C@@H]7OC[C@](O)(CO)[C@H]7O)[C@H]6O[C@@H]6O[C@H](CO)[C@H](O)[C@H](O)[C@H]6O)C(C)(C)C5CC[C@]42C)O[C@@H](O)[C@]12C3CC(C)(C)[C@@H](OC(=O)/C=C/c1ccc(O)c(O)c1)[C@@H]2OC(=O)/C=C/c1ccccc1` (some centres undefined), for which the Potency in [1] was 10.5 µM (active); in experiment [9] it was 7.42 µM (active); in [2] it was 3.32 µM (active); in [3], 3.16 µM (active); in experiment [4] it was 2.46 µM (active); in experiment [5], 1.66 µM (active). In [7], the activity change, negative = cytotoxicity is 0.159% [at 8.96 µM].
Take `CC1(C)CCC(C)(C)c2cc3c(cc21)Sc1ccccc1N=C3c1ccc(C(=O)O)cc1`: the Potency in experiment [1] is 7.84 µM (active); in experiment [2], 1.56 µM (active); in experiment [3] it was 2.51 µM (active); in experiment [4], 2.24 µM (active); in experiment [5], 1.75 µM (active); in experiment [10], 8.91 µM (active). In addition, the Potency in experiment [6] is 4.47 µM (active). Besides, in experiment [7], the compound was called inactive.
In the case of `CC(=O)N[C@@H](CC(=O)O)C(=O)N[C@@H](CCC(=O)O)C(=O)O` (Ac-Asp-Glu-OH), the call in [11] was inactive.
As for `CC(=O)c1c(C)cc(O)cc1O[C@@H]1O[C@H](CO)[C@@H](O)[C@H](O)[C@H]1O`, the Potency in [2] is 30.6 µM (active). The Potency result in experiment [3] and in [8] was “inactive” each time.
In the case of `O=S(=O)(O)c1cc(O)c2c(N=Nc3ccc(Nc4ccccc4)c4c(S(=O)(=O)O)cccc34)cc(S(=O)(=O)O)cc2c1`, the Potency in [2] is 2.82 µM (active); in [5], 5.62 µM (active); in experiment [10], 12.6 µM (active); in experiment [6] it was 6.31 µM (active). Also, the activity change, negative = inhibition in experiment [8] was -4.11% [at 1.74 µM].
For `CC1(C)CC[C@]2(C(=O)O[C@@H]3O[C@H](CO)[C@@H](O)[C@H](O)[C@H]3O)CC[C@]3(C)C(=CCC4[C@@]5(C)C[C@@H](O)[C@H](O)[C@@](C)(CO)C5CC[C@]43C)C2C1` (some centres undefined), the Potency in experiment [2] was 11.7 µM (active). Moreover, the Potency result in experiment [3] and in experiment [8] was “inactive” throughout.
`N#CC1C(=O)Nc2scc(-c3ccc(-c4ccccc4O)cc3)c2C1=O` (centres undefined): the Potency result in experiment [12] is “inactive”. Also, the Potency is 22.1 µM (active) in experiment [1]; 3.93 µM (active) in experiment [2]; 2.51 µM (active) in experiment [3]; 3.16 µM (active) in experiment [4]; 2.48 µM (active) in experiment [5]; 6.31 µM (active) in experiment [10]. Also, the Potency in [6] is 12.6 µM (active). Also, the outcome in experiment [7] was inactive.
For `O=S(=O)(O)c1ccc2c(N=Nc3ccc(S(=O)(=O)O)c4ccccc34)c(O)c(S(=O)(=O)O)cc2c1`, the Potency result in [12] and in experiment [8] was “inactive” in each case. Also, the Potency was 31.2 µM (active) in experiment [9]; 10 µM (active) in experiment [2]; 3.16 µM (active) in [5]; 63.1 µM (active) and 79.4 µM (active) in [10]; 15.8 µM (active) and 12.6 µM (active) in [6]. Also, the compound was classed as inactive in [13].
In the case of `CC(C)N=c1cc2n(-c3ccc(Cl)cc3)c3ccccc3nc-2cc1Nc1ccc(Cl)cc1`, the Potency result in experiment [12] and in [6] was “inactive” in each case. Also, in experiment [14], the Potency is 0.607 µM (active). The outcome in experiment [11] and in experiment [13] was inactive.
Take `COc1cccc(-n2nc(C(=O)O)cc2-c2ccc(C3CCCCC3)c(Cl)c2)c1`: the Potency in [1] is 13.9 µM (active); in experiment [9], 12.4 µM (active); in [2], 2.21 µM (active); in [3] it was 1.78 µM (active); in experiment [4], 2.51 µM (active); in experiment [5] it was 1.97 µM (active). The Potency in experiment [6] is 5.01 µM (active); in experiment [8] it was 18.6 µM (active). Also, the outcome in experiment [7] was inactive.
Consider `O=C(O)c1cc(O)c2cccc(O)c2c1O[C@@H]1O[C@H](CO)[C@@H](O)[C@H](O)[C@H]1O`, for which the Potency is 34.3 µM (active) in experiment [12]; 30.6 µM (active) in [1]; 30.6 µM (active) in [9]; 10.9 µM (active) in experiment [2]; 10 µM (active) in [3]; 5.01 µM (active) in experiment [4]. Moreover, the Potency in experiment [5] is 2.73 µM (active); in experiment [6], 2.82 µM (active). The compound was called inactive in [13] and in [7]. Moreover, the Potency result in experiment [10] and in [8] was “inactive” in each case.
Take `C=C1CC[C@@H]2[C@](C)(CO[C@@H]3O[C@H](CO)[C@@H](O)[C@H](O)[C@H]3O)CCC[C@@]2(C)[C@@H]1CCC1=CCOC1=O`: the Potency entry in experiment [12], in experiment [3] and in [4] was “inactive” in each case.
Consider `CC12CCC3C(C)(C)C(O)CCC3(C)C1Cc1c(oc(C(=O)O)cc1=O)O2` (centres undefined), for which the Potency is 24.3 µM (active) in experiment [2] and 27.3 µM (active) in experiment [5]. Also, the Potency entry in [4] and in [8] was “inactive” each time.
Take `O=C(O)c1ccc(CCCc2ccc(OCCc3ccc(F)cc3)cc2)o1`: the Potency in experiment [1] is 44.1 µM (active); in experiment [9], 49.4 µM (active); in experiment [2], 3.12 µM (active); in [3], 4.47 µM (active); in [4], 3.98 µM (active); in experiment [5], 2.78 µM (active). In experiment [10], the Potency is 5.01 µM (active). Besides, the Potency result in experiment [6] is “inactive”. Also, the outcome in [7] was inactive.
